Inconclusive results are not listed. A call without a number means that no potency is given here. The source made the active and inactive calls. The call rests on the fitted dose curve; in most records, active means well fitted cell-killing curve with a large enough effect in the repeat runs; inconclusive means weak or mixed curves, or effect the other way; inactive means flat fitted curve, though single readings scatter.

The nature of the test: qHTS assay to identify small molecule agonists of the androgen receptor (AR) signaling pathway in the presence of an antagonist - cell viability counter screen (AID 1259379). Further: nearly all actives have a fitted effect of over 25% in size. As to conditions: MDA-kb2 viability, CellTiter-Fluor, 16 h; series mostly up to 92.4 µM. An excerpt:
National Center for Advancing Translational Sciences [NCATS]
NIH Chemical Genomics Center [NCGC]
U.S. Environmental Protection Agency [EPA]
National Institutes of Environmental Health Sciences [NIEHS]
National Toxicology Program [NTP]
U.S. Food and Drug Administration [FDA]
Androgen receptor (AR) is an important member of nuclear receptor family. Its signaling plays a critical role in AR-dependent prostate cancer and other androgen related diseases. Considerable attention has been given in the past decades to develop methods to study and screen for the environmental chemicals that have the potential to interfere with metabolic homeostasis, reproduction, developmental and behavioral functions. Therefore AR binding assay for screening against androgen agonists and antagonists can be used to identify potential endocrine disruptors.
MDA-kb2 cells (from ATCC, deposited by Wilson et al.) are human breast carcinoma cells that were stably transfected with a luciferase reporter gene under control of the MMTV promoter that contains response elements for both androgen receptor (AR) and glucocorticoid receptor (GR). This particular screening for measuring luciferase reporter gene activity using MDA-kb2 cells against Tox21 10K library compounds is a confirmation study on agonist mode screening in the presence of AR-antagonist compound (Nilutamide) at 3.0uM final concentration. The cytotoxicity of the compounds was tested in parallel by measuring the cell viability using CellTiter-Fluor assay system (Promega, Madison, WI) in the same wells.
Tox21 Assay Protocol Summary:
MDA-kb2 cells (cells cultured without CO2) were dispensed at 3,000 cells/well in 4uL of culture medium into white wall/solid-bottom 1536-well plates (Corning Life Sciences, Corning, NY) using a Multidrop Combi (Thermo Fisher Scientific Inc., Waltham, MA) dispenser. The assay plates were incubated at 37C and 0% CO2 for 5hr. One uL of 3.0uM (final concentration) Nilutamide or assay buffer was added using two separate tips of Flying Reagent Dispenser (FRD, Aurora Discovery, San Diego, CA). Then 23nL of compounds dissolved in DMSO at 15 concentrations and positive controls were transferred to the assay plates using a Pintool station (Wako, San Diego, CA). The assay plates were incubated at 37C and 0% CO2 for 16 hr. After 15hr incubation at 37C, 1uL/well CellTiter-Fluor reagent (Promega Corporation) was added to each well of the assay plates using FRD. After 1hr incubation at 37C and 0% CO2, the fluorescence signal was measured using a ViewLux plate reader (PerkinElmer, Shelton, CT).
In general terms: In qHTS, concentration-response curves come from the screen itself.
`Cc1c(N)c(=O)n(-c2ccccc2)n1C`: the Potency result is “inactive”.

Turning to `CC(=O)N1C[C@H](O)C[C@H]1C(=O)O`, the Potency entry is “inactive”.

Consider `O=C(c1ccccc1)C1(O)CCCCC1`, for which the Potency entry was “inactive”.

For `COc1cc(C)nc(-n2nc(C)cc2OC)n1`, the Potency result was “inactive”.

On to `C[C@H]1[C@H](NC(=O)/C(=N/OC(C)(C)C(=O)O)c2csc(N)n2)C(=O)N1S(=O)(=O)O` (stereo in doubt), for which the Potency result is “inactive”.

For `CCOC(=O)COc1cc(-n2ncc(C(F)(F)F)c(C)c2=O)c(F)cc1Cl`, the Potency result is “inactive”.

`CCOCC(C)O` (stereo not given): the Potency result was “inactive”.

For the compound `CCOC(=O)C(=O)CCCCCCl`, the Potency entry was “inactive”.

With `CCN(C=O)CC`, the Potency result is “inactive”.

Take `CCOC(=O)c1cnc2c(cnn2CC)c1NN=C(C)C`: the Potency result is “inactive”.

Take `c1ccc2sc(SN3CCOCC3)nc2c1`: the Potency result was “inactive”.

As to `N[C@H](C(=O)O)[C@@H](O)c1ccc(O)c(O)c1`, the Potency result was “inactive”.

For `CC(C(=O)O)c1cccc(Oc2ccccc2)c1` (stereo not given), the Potency result was “inactive”.

For `Cc1ncc(COP(=O)(O)O)c(C=O)c1O`, the Potency result is “inactive”.

Consider `CC1=NS(=O)(=O)c2cc(Cl)ccc2N1`, for which the Potency entry was “inactive”.

Regarding `[O-][n+]1cccc(CO)c1`, the Potency result was “inactive”.

`Nc1ccncc1N`: the Potency entry is “inactive”.

`CCCCCCCCCCCCSC`: the Potency entry was “inactive”.

`CN(C)C(=O)Oc1cccc([N+](C)(C)C)c1`: the Potency result is “inactive”.

In the case of `CC(C)(CCC(=O)O)C(=O)O`, the Potency entry was “inactive”.

Take `C=CCCCCCCCCC(=O)OCC`: the Potency entry was “inactive”.

Take `CCN(CC#N)c1cccc(C)c1`: the Potency entry is “inactive”.

Regarding `CN(C)CCCN(C)CCCN(C)C`, the Potency result is “inactive”.

With `CC(C)C(=O)OC(=O)C(C)C`, the Potency result was “inactive”.

As to `CN(C)C(=O)Oc1ccc[n+](C)c1`, the Potency entry is “inactive”.

For `Cc1ccc(-c2ccccc2C#N)cc1`, the Potency entry is “inactive”.

For `CCCC[N+](C)(CCCC)CCCC`, the Potency entry was “inactive”.

Regarding `CC(C)=CCC/C(C)=C/C#N`, the Potency result is “inactive”.

For `O=[N+]([O-])c1ccc(/C=N\O)o1`, the Potency entry is “inactive”.

Consider `CNC(=O)Nc1ccc(Cl)c(Cl)c1`, for which the Potency entry is “inactive”.

Regarding `[Ca+2]`, the Potency entry was “inactive”.

Turning to `CCCCCCCCCCCCCCC(=O)O`, the Potency result is “inactive”.

Regarding `CC(=O)C1CCCCC1=O` (stereo not given), the Potency entry was “inactive”.

In the case of `CC(=O)O[C@@]12CO[C@@H]1C[C@H](O)[C@@]1(C)C(=O)[C@H](O)C3=C(C)[C@@H](OC(=O)[C@H](O)[C@@H](NC(=O)OC(C)(C)C)c4ccccc4)C[C@@](O)([C@@H](OC(=O)c4ccccc4)[C@H]21)C3(C)C`, the Potency result is “inactive”.

In the case of `C=CN1CCCCCC1=O`, the Potency result is “inactive”.

For `O=S(=O)(O)c1cc(O)c(O)c(S(=O)(=O)O)c1`, the Potency entry was “inactive”.

For the compound `O=C1CCCCCCCCCCCCCCO1`, the Potency result was “inactive”.

Consider `c1ccc(CCc2ccccc2)cc1`, for which the Potency entry is “inactive”.

In the case of `OCCCCCO`, the Potency result is “inactive”.

With `Cc1ccc(C(=O)c2ccccc2)cc1`, the Potency entry was “inactive”.

The values are drawn from PubChem BioAssay (Tox21).
